“And” between values parts separate entries of the source, which are not always exact repeats. Equal values may be shown once. Results filed as inconclusive are left out. Some compounds were tested as several samples or in several runs, with calls that do not always agree. The source made the active and inactive calls. The call rests on the fitted dose curve; in most records, active means well fitted curve in the direction sought with a large enough effect; inconclusive means small, poorly fitted or top-dose-only effect, or another doubt; inactive means no such curve, though single readings can be large; an effect the other way counts as inactive or inconclusive.
Legend:
[1] = P-glycoprotein substrates identified in KB-3-1 adenocarcinoma cell line, qHTS therapeutic library screen (AID 1346986); further: nearly all actives have a fitted effect of over 60% in size;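 further: potency means the concentration at half of the fitted maximal effect; potency is for cytotoxicity meaning loss of cell viability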
Procedure, shortened: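 Resistance attributable to P-gp was assessed by comparing AC50 in KB-8-5-11 with parental KB-3-1 and by tariquidar reversal. Cells were exposed 72 h and viability read by CellTiter-Glo.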

[2] = P-glycoprotein substrates identified in KB-8-5-11 adenocarcinoma cell line, qHTS therapeutic library screen (AID 1346987); further: nearly all actives have a fitted effect of over 65% in size; further: potency means the concentration at half of the fitted maximal effect
Procedure, shortened: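 Steps: plate 500 KB-8-5-11 cells/well in DMEM + 10% FCS (colchicine removed); pin compounds in dose-response; incubate 72 h, 37 degree C, 5% CO2; add CellTiter-Glo, 5 min; read luminescence.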

[3] = qHTS of pediatric cancer cell lines to identify multiple opportunities for drug repurposing: Primary screen for TC32 cells (AID 1347089); further: nearly all actives have a fitted effect of over 60% in size; further: potency means the concentration at half of the fitted maximal effect
Procedure, shortened: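 Measured quantity: luminescence from CellTiter-Glo, reflecting metabolically active TC32 cells following 48 h of compound. Curves came straight from multi-point titrations, with 8 or 11 points in primary and 11 in confirmatory screening.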

[4] = qHTS of pediatric cancer cell lines to identify multiple opportunities for drug repurposing: Primary screen for DAOY cells (AID 1347090); further: nearly all actives have a fitted effect of over 55% in size; further: potency means the concentration at half of the fitted maximal effect
Procedure, shortened: (§1)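 Eight- or eleven-point concentration series, 48 h treatment at 37 degrees C in growth media; readout CellTiter-Glo luminescence. Potency and efficacy were taken from the concentration-response curves.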

[5] = qHTS of pediatric cancer cell lines to identify multiple opportunities for drug repurposing: Primary screen for A673 cells (AID 1347092); further: nearly all actives have a fitted effect of over 45% in size; further: potency means the concentration at half of the fitted maximal effect
Procedure, shortened: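 Cells are plated, rested 5 h, dosed by pintool, incubated 48 h, then lysed with CellTiter-Glo and read by luminescence. DMSO is the neutral control; bortezomib at 2.3 uM final is the positive control.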

[6] = qHTS of pediatric cancer cell lines to identify multiple opportunities for drug repurposing: Primary screen for SK-N-MC cells (AID 1347093); further: potency means the concentration at half of the fitted maximal effect
Procedure, shortened: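 Metabolically active cells were quantified by ATP-dependent luminescence (CellTiter-Glo, 15 min at room temperature) following 48 h treatment. Cells had been plated at 500-1,000 per well and settled for 5 h beforehand.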

[7] = qHTS of pediatric cancer cell lines to identify multiple opportunities for drug repurposing: Primary screen for NB-EBc1 cells (AID 1347095); further: potency means the concentration at half of the fitted maximal effect
Procedure, shortened: (§2)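 ATP-based luminescence (CellTiter-Glo) quantifies viability after a 48-hour exposure. Compounds are dosed across 8 or 11 final concentrations; DMSO and 2.3 µM bortezomib serve as controls.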

[8] = qHTS of pediatric cancer cell lines to identify multiple opportunities for drug repurposing: Primary screen for SK-N-SH cells (AID 1347098); further: nearly all actives have a fitted effect of over 65% in size; further: potency means the concentration at half of the fitted maximal effect
Procedure, shortened: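 Cells (500-1,000/well) rested 5 h, then received compounds for 48 h; metabolically active cells were measured by CellTiter-Glo luminescence. Final concentrations spanned up to 46 µM (MIPE, 11-point) or 0.59 nM-46 µM (NPC, 8-point) in primary screens, 11-point in follow-ups.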

[9] = NS1 protein of Zika virus - qHTS assay to identify small molecule inhibitors in human HEK 293 cells (AID 1347053); further: series mostly up to about 46 µM; nearly all actives have a fitted effect of over 55% in size
Procedure, shortened: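 HEK 293 cells, seeded 20 h at 37 C, were pretreated with compound 1 h, then infected with ZIKV MR766 (MOI = 0.5) for 24 h. NS1 was read by TR-FRET with two anti-NS1 antibodies, normalized to uninfected and infected wells.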

[10] = qHTS of pediatric cancer cell lines to identify multiple opportunities for drug repurposing: Primary screen for BT-37 cells (AID 1347094); further: potency means the concentration at half of the fitted maximal effect
Procedure, shortened: as §2

[11] = qHTS of pediatric cancer cell lines to identify multiple opportunities for drug repurposing: Primary screen for U-2 OS cells (AID 1347096); further: nearly all actives have a fitted effect of over 50% in size; further: potency means the concentration at half of the fitted maximal effect
Procedure, shortened: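 Cells (500-1,000/well) in growth media were settled 5 h at 37 degrees C, then given compounds for 48 h. Viability was read as CellTiter-Glo luminescence. Primary runs used MIPE at 11 points (0.78 nM-46 µM) and NPC at 8 points (0.59 nM-46 µM); follow-ups used 11 points.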

[12] = qHTS of pediatric cancer cell lines to identify multiple opportunities for drug repurposing: Primary screen for Saos-2 cells (AID 1347097); further: nearly all actives have a fitted effect of over 40% in size; further: potency means the concentration at half of the fitted maximal effect
Procedure, shortened: as §2

[13] = qHTS of pediatric cancer cell lines to identify multiple opportunities for drug repurposing: Primary screen for SJ-GBM2 cells (AID 1347091); further: potency means the concentration at half of the fitted maximal effect
Procedure, shortened: as §1

Measured: Potency

COc1cc(Nc2nc3ccccc3nc2NS(=O)(=O)c2ccc(NC(=O)c3ccc(C)c(OC)c3)cc2)cc(OC)c1
inactive: [1] | [2] | [3]
active: [4] 23.5 µM | [5] 23.5 µM | [6] 26.4 µM | [7] 26.4 µM | [8] 24.1 µM

CN(C)c1ccccc1CN1CCCN(Cc2ccccc2N(C)C)C1c1ccncc1
inactive: [1] | [2] | [3] | [4]
active: [5] 18.7 µM | [6] 26.4 µM | [7] 20.9 µM

CC(C)Oc1cc(Nc2nc(N[C@@H](C)c3ccc(F)cn3)ncc2Cl)[nH]n1
inactive: [9]
active: [1] 10.3 µM | [6] 4.69 µM | [10] 27.3 µM | [7] 3.32 µM | [11] 23.5 µM | [12] 5.26 µM | [8] 13.6 µM

CNC(=O)c1cc(COc2nnc(Nc3ccc(Cl)cc3)c3ccoc23)ccn1
inactive: [1] | [2] | [3] | [8]
active: [4] 23.5 µM | [13] 20.9 µM | [6] 23.5 µM | [7] 23.5 µM | [12] 18.7 µM

CCC(=O)OCC(=O)[C@@]1(OC(=O)CC)[C@@H](C)C[C@@H]2[C@H]3CCC4=CC(=O)C=C[C@]4(C)[C@@]3(F)[C@@H](O)C[C@@]21C
active: [4] 1.18 µM | [6] 0.0372 µM | [12] 0.187 µM
inactive: [1] | [3] | [7] | [11]

O=C(NC[C@H](O)CO)c1ccncc1Nc1ccc(I)cc1F
active: [6] 5.26 µM | [8] 21.5 µM
inactive: [1] | [2] | [3] | [13]

COc1nc(C)cnc1NS(=O)(=O)c1cccnc1-c1ccc(-c2nnco2)cc1
inactive: [1] | [2] | [3] | [4] | [13] | [6] | [10] | [7] | [11] | [12]

Cc1ccc(NC(=O)c2ccc(CN3CCN(C)CC3)cc2)cc1Nc1nc(-c2cccnc2)cs1
inactive: [1] | [3] | [7]
active: [5] 11.8 µM | [10] 24.3 µM

COC(=O)[C@H](c1ccccc1Cl)N1CCc2sccc2C1
inactive: [1] | [9] | [3] | [4] | [13] | [7] | [11]
active: [5] 1.48 µM

CSc1cccc(Nc2ncc3cc(-c4c(Cl)cccc4Cl)c(=O)n(C)c3n2)c1
inactive: [3]
inactive and 1.3 µM (active): [2]
active: [1] 2.06 µM | [13] 0.418 µM | [6] 0.0935 µM | [7] 0.372 µM | [12] 0.118 µM

CC(=O)NCCC(=O)N[C@@H](CCC(N)=O)C(=O)N[C@@H](CO)C(=O)N[C@@H](CCC(N)=O)C(=O)N[C@@H](CCC(N)=O)C(=O)N[C@H](C(=O)N[C@@H](Cc1ccccc1)C(=O)N[C@]1(C)CCCCCCC=CCCC[C@@](C)(C(=O)N[C@@H](CCC(N)=O)C(=O)N[C@@H](CC(N)=O)C(N)=O)NC(=O)[C@H](CC(C)C)NC(=O)[C@H](CC(C)C)NC(=O)[C@@H](CCCNC(=N)N)NC(=O)[C@H](Cc2c[nH]c3ccccc23)NC(=O)[C@H](CC(C)C)NC(=O)[C@H](CC(N)=O)NC1=O)[C@H](C)O
inactive: [1] | [2] | [3] | [13] | [6] | [7] | [11] | [12] | [8]

Cn1c(=O)c(Oc2ccc(F)cc2F)cc2cnc(NC3CCOCC3)nc21
inactive: [1] | [2] | [13] | [5] | [6] | [10] | [7] | [11] | [8]

CCC(=O)N1CCN(c2ccc(-n3c(=O)ccc4cnc5ccc(-c6cnc7ccccc7c6)cc5c43)cc2C(F)(F)F)CC1
active: [1] 0.075 µM | [2] 41.8 nM and 133 nM | [3] 0.0739 µM | [13] 0.0187 µM | [5] 0.0118 µM | [6] 0.0053 µM | [10] 0.0217 µM | [7] 0.0662 µM

C[C@]12CC[C@@H]3c4ccc(O)cc4CC[C@H]3[C@H]1[C@@H](O)[C@@H](O)[C@H]2O
inactive: [1] | [9] | [13] | [10] | [7] | [11]

CN(C)c1ccc(-c2nc3ncc(Cl)c(N4CCN(CC(=O)Nc5nccs5)CC4)c3[nH]2)cc1
active: [7] 2.35 µM | [12] 14.8 µM
inactive: [1] | [2] | [3] | [4]

Cn1c(=O)c(-c2c(Cl)cccc2Cl)cc2cnc(Nc3cccc(C(=O)O)c3)nc21
active: [4] 0.372 µM | [13] 0.526 µM | [6] 0.0935 µM | [7] 1.32 µM | [12] 0.743 µM
inactive and 4.61 µM (active): [2]
inactive: [1] | [3] | [10] | [8]

O=C1C(c2c(O)[nH]c3ccccc23)=Nc2ccccc21
active: [4] 0.59 µM | [5] 0.59 µM | [6] 0.118 µM
inactive: [1] | [9] | [3] | [11]

CN(C)CCCNC(=O)c1ccc(-c2cc(O)c3ncccc3c2)cc1
inactive: [9] | [3] | [4] | [13] | [6] | [11]
active: [1] 18.4 µM | [5] 23.5 µM

CN(C)c1nc(Cc2ccc(NC(=O)c3ccc(C(F)(F)F)cc3)cc2)nc(N(C)C)c1CC(=O)O
inactive: [1] | [2] | [3] | [4] | [5] | [6] | [10] | [7] | [11] | [12] | [8]
